# Active and inactive are the calls of the source. Rule as the data show it: active = inhibition of mean fluorescence above about 33%; inactive = the rest.
# Test: quorum sensing inhibitors in bacterial reporter, SAR follow-up, flow cytometry, SAR analogs (AID 1014);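 also: Staphylococcus aureus RN6390 with RNAIII-GFP reporter stimulated by AIP; bacteria incubated with compound for 3 hours at 37 °C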
# Conditions: at 20 µM, stronger effect = higher value; inhibition of percent positive cells: flow cytometry fluorescence, measured here: percent reporter-positive cells
Compound,inhibition of mean fluorescence,inhibition of percent positive cells
O=C(NCC(c1cccnc1)N1CCN(c2ccc(F)cc2)CC1)C1CC1 (stereo not drawn),-43% (inactive),0.1%
Cc1ccccc1Nc1c(F)c(F)c(F)c(F)c1C(=O)O,-18.8% (inactive),-1.9%
O=C(O)c1ccccc1Nc1cccc2c1C(=O)c1ccccc1C2=O,58.7% (active),10%
Cc1cc(Nc2ccccc2C(=O)O)n2ncnc2n1,-29.1% (inactive),-0.3%
O=C(CN1C(=O)c2ccccc2C1=O)N=C1NC(=O)CS1,3.2% (inactive),-1.2%
Cc1cccc(Nc2nc3c(S(=O)(=O)c4ccccc4)nnn3c3ccccc23)c1,3.1% (inactive),0.2%
COc1cccc(C(=O)NCC(c2cccnc2)N2CCN(c3ccc(F)cc3)CC2)c1 (stereo not drawn),8.6% (inactive),0%
O=C(NCC(c1cccnc1)N1CCN(c2ccc(F)cc2)CC1)c1ccccc1 (stereo not drawn),10% (inactive),-0.2%
CCOC(=O)c1c(C)oc2cc(Br)c(O)c(C=O)c12,-4.5% (inactive),2.9%
CC1CC(C)CN(C(C(=O)Nc2ccc(C(C)C)cc2)c2ccc3c(c2)OCO3)C1 (stereo not drawn),19.3% (inactive),-1.5%
O=C(CN1CC(=O)Oc2ccccc21)Nc1ccc2c(c1)OCO2,-25.8% (inactive),-0.2%
O=C(O)c1ccccc1Nc1ccccc1C(=O)O,5.8% (inactive),-0.5%
O=C(CSc1cn(CC(=O)N2CCCCC2)c2ccccc12)Nc1ccc2c(c1)OCO2,-6.3% (inactive),-0.1%
Cc1ccc(Nc2ncccc2C(=O)O)cc1,-7.8% (inactive),-1.3%
CC(=O)c1cc2c(O)c(O)ccc2o1,17.9% (inactive),-0.1%
O=C(c1ccco1)c1coc2ccc(O)cc12,-10.7% (inactive),0.2%
Cc1nnc(N2CCCC(C(=O)Nc3ccc4c(c3)OCO4)C2)c2nn(-c3ccccc3)c(C)c12 (stereo not drawn),-10.1% (inactive),0%
COc1c(F)c(F)c(C(=O)O)c(Nc2ccccc2C)c1F,9.6% (inactive),-0.2%
COc1cc(Nc2cc(C)nc3nc(C)nn23)c(C(=O)O)cc1OC,-11.6% (inactive),0.5%
COc1ccc(S(=O)(=O)c2nnn3c2nc(Nc2ccccc2)c2ccccc23)cc1,-22.4% (inactive),0.4%

Compound,inhibition of mean fluorescence,inhibition of percent positive cells
O=C(O)c1sc2ccccc2c1Nc1ccccc1,-2.8% (inactive),0.6%
O=C(NCC(c1cccnc1)N1CCN(c2ccccc2F)CC1)C1CC1 (stereo not drawn),-8.8% (inactive),-0.7%
CC(=O)Nc1ccc(Nc2nc3c(S(=O)(=O)c4ccccc4)nnn3c3ccccc23)cc1,-8% (inactive),3.3%
Cc1ccc(Nc2nc3c(S(=O)(=O)c4ccc(C(C)(C)C)cc4)nnn3c3ccccc23)cc1,-38.2% (inactive),-1%
N#Cc1c(NC(=O)c2cc3ccccc3c(=O)o2)sc2c1CCCCCC2,-18.3% (inactive),0.2%
COc1ccc(Nc2nc3c(S(=O)(=O)c4ccccc4)nnn3c3ccccc23)cc1,-5.6% (inactive),-0.4%
CCOC(=O)c1cnc2c(OC)cccc2c1Nc1ccccc1C(=O)O,-42.9% (inactive),-1.1%
O=C(NCC(c1cccnc1)N1CCN(c2ccccc2)CC1)c1cccs1 (stereo not drawn),47.7% (active),1.1%
COc1ccc(C(=O)NCC(c2cccnc2)N2CCN(c3ccccc3F)CC2)cc1 (stereo not drawn),-7.6% (inactive),-0.9%
Cc1ccc(C)c(Nc2c(F)c(F)c(F)c(F)c2C(=O)O)c1,2.3% (inactive),-1.9%
Cc1cc(C)nc(Nc2ccccc2C(=O)O)n1,22.7% (inactive),-0.8%
COc1ccc(C(=O)N2CCC(C(=O)Nc3ccc4c(c3)OCO4)CC2)cc1,-3.1% (inactive),0%
COc1ccc(C(=O)c2coc3ccc(O)cc23)cc1,5% (inactive),0.8%
CCOc1ccc(Nc2nc3c(S(=O)(=O)c4ccc(C(C)C)cc4)nnn3c3ccccc23)cc1,-3.7% (inactive),-0.1%
O=C(NCC(c1cccnc1)N1CCN(c2ccccc2F)CC1)c1cccc(Cl)c1 (stereo not drawn),67.2% (active),3.5%
CC1CCN(C(C(=O)NC2CCCC2)c2cc3c(cc2[N+](=O)[O-])OCO3)CC1 (stereo not drawn),-5.4% (inactive),-1%
O=C(Nc1ccc2c(c1)OCO2)C1CCN(C(=O)c2cnn(-c3ccccc3)c2-n2cccc2)CC1,-13.6% (inactive),-0.1%
Cc1ccc(S(=O)(=O)c2nnn3c2nc(Nc2cccc(C)c2)c2ccccc23)cc1,5.4% (inactive),1.5%
O=C(NC1CCCC1)C(c1cc2c(cc1[N+](=O)[O-])OCO2)N1CCOCC1 (stereo not drawn),-11.5% (inactive),-0.1%

# Source: PubChem BioAssay AID1014 (NMMLSC, 2008)
